This is a sample that favours compounds with a hit; in the whole collection about 2.9% have one here.
N-glyco inh: N-linked glycosylation inhibition; D54 ERlucT glycosylation luciferase reporter, 24 h; percent of 100 nM tunicamycin response; reporter increase, % at 12.5 µM; hit rate 0.23% among 360,000; AID 588692;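 active = mean luciferase reporter signal, scaled so untreated is 0 and the glycosylation-blocking control 100, at or above a set limit in every replicate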;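 also: luciferase carries N-glycosylation sites so blocking glycosylation raises the light; 0% = median of neutral control wells and 100% = median of 100 nM tunicamycin wells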
MITF TRPM1 HTS: increases MITF-driven TRPM1 promoter luciferase signal | SK-MEL-5 TRPM1-promoter luciferase, 24 h; % of positive control, neutral wells = 0 | activation, % at 12.5 µM | hit rate 0.75% among 300,000;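 active = mean activation of at least 80% with every replicate also reaching 80%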;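 also: 0% = neutral control wells and 100% = parthenolide positive control wells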
NSD2 HMT inh: blocks human histone methyltransferase NSD2. O96028. NSD2 peptide methylation, AlphaScreen, 120 min. inhibition, % at 12.5 µM. hit rate 0.54% among 310,000. AID 743445; in the data active = inhibition above about 50%
Target sequence (O96028 whole entry, looked up): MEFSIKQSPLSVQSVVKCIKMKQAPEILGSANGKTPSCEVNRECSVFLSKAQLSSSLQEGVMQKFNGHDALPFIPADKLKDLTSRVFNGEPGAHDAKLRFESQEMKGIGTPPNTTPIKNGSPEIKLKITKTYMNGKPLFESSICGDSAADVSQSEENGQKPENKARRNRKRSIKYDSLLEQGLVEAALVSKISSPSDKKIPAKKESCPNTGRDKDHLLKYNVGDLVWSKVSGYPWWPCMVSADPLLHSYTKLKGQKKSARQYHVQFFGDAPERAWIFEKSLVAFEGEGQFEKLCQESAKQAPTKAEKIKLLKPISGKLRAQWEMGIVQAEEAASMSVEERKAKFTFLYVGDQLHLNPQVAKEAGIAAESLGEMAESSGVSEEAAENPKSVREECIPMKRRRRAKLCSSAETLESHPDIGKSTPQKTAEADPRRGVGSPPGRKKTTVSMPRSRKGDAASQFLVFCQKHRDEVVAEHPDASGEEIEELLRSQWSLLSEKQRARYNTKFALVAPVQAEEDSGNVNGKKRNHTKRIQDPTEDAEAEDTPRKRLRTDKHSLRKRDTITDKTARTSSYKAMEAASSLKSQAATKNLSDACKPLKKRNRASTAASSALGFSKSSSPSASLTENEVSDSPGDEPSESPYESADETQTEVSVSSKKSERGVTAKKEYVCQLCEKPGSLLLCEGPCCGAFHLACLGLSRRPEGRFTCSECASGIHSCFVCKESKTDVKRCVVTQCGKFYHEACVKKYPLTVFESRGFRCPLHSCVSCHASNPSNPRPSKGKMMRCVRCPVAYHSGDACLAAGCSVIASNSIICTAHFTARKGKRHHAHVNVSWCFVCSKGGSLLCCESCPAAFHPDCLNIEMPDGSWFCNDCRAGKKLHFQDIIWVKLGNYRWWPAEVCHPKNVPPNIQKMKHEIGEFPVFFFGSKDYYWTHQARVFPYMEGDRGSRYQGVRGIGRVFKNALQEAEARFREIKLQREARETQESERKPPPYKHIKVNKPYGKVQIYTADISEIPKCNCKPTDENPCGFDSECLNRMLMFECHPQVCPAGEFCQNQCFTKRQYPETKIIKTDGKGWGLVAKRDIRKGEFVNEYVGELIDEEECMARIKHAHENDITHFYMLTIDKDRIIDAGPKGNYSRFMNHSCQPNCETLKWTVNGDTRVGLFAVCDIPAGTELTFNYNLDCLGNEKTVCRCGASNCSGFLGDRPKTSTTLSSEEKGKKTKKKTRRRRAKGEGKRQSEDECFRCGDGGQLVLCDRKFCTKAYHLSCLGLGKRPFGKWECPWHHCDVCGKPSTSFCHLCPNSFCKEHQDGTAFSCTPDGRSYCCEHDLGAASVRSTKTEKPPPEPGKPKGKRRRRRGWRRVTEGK
PfHsp90 set2: reduces growth (ATP signal) of yeast expressing P. falciparum Hsp90; inhibition, % at 9.4 µM; S. cerevisiae expressing PfHsp90, BacTiter-Glo ATP, 48 h; yeast lacking PDR1 and PDR3 efflux regulators; hit rate 0.32% among 310,000; AID 504621;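 active = every replicate shows inhibition above about 80%, whatever the replicate mean, limit read from the data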;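 also: 0% = DMSO neutral controls and 100% = 20 µM radicicol positive controls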
Wnt act: Wnt/beta-catenin pathway activation. AID 743398. activation, % at 9.35 µM. Wnt/beta-catenin reporter cell assay, activator, plate reader. hit rate 1.2% among 300,000; in the data active = activation above about 30%, passing the limit was not always enough;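 also: 0% = neutral control wells and 100% = positive control wells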
MITF TRPM1 inh: inhibitors of MITF-driven TRPM1 promoter in melanoma cells; inhibition, % at 12.5 µM; hit rate 0.83% among 330,000; SK-MEL-5 TRPM1 promoter luciferase, 24 h; AID 488899;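 active = mean inhibition across replicates of 60% or more, whatever share of single replicates reaches that level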
* = called active by the depositor; . = no result shown.

SMILES	N-glyco inh	MITF TRPM1 HTS	NSD2 HMT inh	PfHsp90 set2	Wnt act	MITF TRPM1 inh
N#Cc1ccc(NC(=S)N2Cc3ccc(Br)cc3-n3nncc3C2)cc1	.	.	.	.	-3	.
CC[n+]1c(/C=C/N(C)c2ccccc2)sc2ccc(Cl)cc21	-1	-65	28	-17	-10	67*
COc1ccc(CC2(CCc3ccncc3)C(=O)NC(=O)NC2=O)cc1OC	0	0	-1	5	37*	2
COc1ccc(C(C)=O)cc1CC(C(=O)c1ccccc1)N(C)C (stereo not given)	2	28	9	-1	9	-23
CCOC(=O)c1c(C)[nH]c(C(=O)C(C)N2CCCC2)c1C (stereo not given)	-1	5	0	19	0	-4
CC1=CC2OC3CC4OC(=O)C=CC=CC(C(C)O)OCC(O)C(C)CC(=O)OCC2(CC1O)C4(C)C31CO1 (stereo not given)	-18	.	-2	-12	-25	90*
C[C@@H]1O[C@@H](O[C@@H]2C=C3CC[C@@H]4C(CC[C@]5(C)[C@@H](c6ccc(=O)oc6)CC[C@]45O)[C@@]3(C)CC2)[C@H](O)[C@H](O)[C@H]1O (stereo not given in full)	-22	-82	.	0	-19	83*
Oc1cc(Cl)ccc1Oc1ccc(Cl)cc1Cl	-3	1	.	95*	-1	-5
CCN(CC)c1ccc(C=C2C(=O)N(C)C(=S)N(C)C2=O)o1	3	29	5	4	14	-40
CN1C2(C)c3ccccc3C1(c1ccccc1)c1ccccc12	.	.	.	.	0	.
COc1ccc(C(=O)N/N=C/C23CC[C@@H](O)CC2(O)CC[C@@H]2[C@@H]3CCC3(C)C(C4=CC(=O)OC4)CCC23O)cc1 (stereo not given in full)	38*	-40	1	9	-24	41
NNCc1cccc(O)c1	-2	32	.	15	0	-35
Cc1ccccc1C(=O)N1Cc2cnnn2-c2ccccc2C1C#N (stereo not given)	3	13	.	-10	-1	-7
CC1([N+](=O)[O-])COP(=O)(Nc2cccc(F)c2)OC1 (stereo not given)	-1	-9	-3	-11	-1	12
CC(NC1=NCCS1)c1ccccc1 (stereo not given)	2	3	-2	11	49*	-5
CC12CC[C@H]3[C@@H](CCC4(O)C[C@H](O)CCC34/C=N/NC(=O)c3ccccc3O)C1(O)CCC2C1=CC(=O)OC1 (stereo not given in full)	32*	-6	-1	9	-21	6
O=c1[nH]c(=S)[nH]c(O)c1N=Nc1ccc(S(=O)(=O)N2CCc3ccccc32)cc1	10	-63	20	1	5	64*
CN(C)c1ccc(C(=O)N/N=C/C23CC[C@@H](O)CC2(O)CC[C@@H]2[C@@H]3CCC3(C)C(C4=CC(=O)OC4)CCC23O)cc1 (stereo not given in full)	13	-74	2	2	-22	75*
CC1=CC2OC3CC4OC(=O)C=CC=CC(=O)OCCC(C)C(O)C(=O)OCC2(CC1O)C4(C)C31CO1 (stereo not given)	-20	-86	0	-44	.	86*
CC[C@@]1(O)C(=O)OCc2c1cc1n(c2=O)Cc2cc3c(NC(=O)CN)cccc3nc2-1	-9	-41	1	-18	8	42
Cc1cccc(N=C2c3cc([N+](=O)[O-])ccc3-c3c2cc([N+](=O)[O-])cc3[N+](=O)[O-])c1	-1	-40	3	107*	-6	42
Cc1oc(C(=O)Nc2ccc(O)cc2)cc1COc1ccccc1	3	10	11	-11	6	-7
CC12CC[C@H]3[C@@H](CCC4(O)C[C@H](O)CCC34/C=N/NC(=O)c3ccccc3F)C1(O)CCC2C1=CC(=O)OC1 (stereo not given in full)	12	15	0	15	-17	-15
O=C(O)COc1ccc(Cl)cc1Cl	1	12	-1	11	1	-13
COc1ccc(CC(=O)N2CCN(C)CC2)cc1	0	-9	-7	-3	.	3
